# PubChem BioAssay AID588795 (National Center for Advancing Translational Sciences (NCATS), 2011)
# The whole screen tested about 390,000 compounds, of which about 1,400 (0.36%) were called active. Roughly 2% stayed inconclusive and do not appear here. This excerpt belongs to a sample that is enriched for actives. Unmarked numbers belong to inactive results. Calls follow the shape of the dose curve; as a rule, active = well fitted inhibition curve with a large enough effect; inconclusive = small, poorly fitted or top-dose-only effect; inactive = no such curve, though single readings can be large or run the other way.
# Molecular target: Flap endonuclease 1 (Homo sapiens) (UniProt P39748)
# Sequence (P39748 whole entry, looked up): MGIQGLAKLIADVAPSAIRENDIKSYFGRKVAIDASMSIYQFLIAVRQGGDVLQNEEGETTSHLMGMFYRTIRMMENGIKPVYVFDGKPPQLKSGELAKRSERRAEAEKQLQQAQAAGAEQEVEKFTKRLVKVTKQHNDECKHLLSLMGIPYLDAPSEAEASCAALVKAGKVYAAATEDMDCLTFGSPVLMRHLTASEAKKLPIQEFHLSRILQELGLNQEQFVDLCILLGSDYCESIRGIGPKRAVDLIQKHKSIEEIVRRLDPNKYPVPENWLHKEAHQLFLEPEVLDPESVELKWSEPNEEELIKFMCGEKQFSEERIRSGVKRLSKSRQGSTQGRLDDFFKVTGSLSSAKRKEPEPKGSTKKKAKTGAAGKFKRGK
# Test: qHTS Assay for the Inhibitors of Human Flap endonuclease 1 (FEN1). Also: nearly all actives have a fitted effect of over 65% in size.
# Conditions: Recombinant FEN1 flap cleavage, fluorescence, 15 min; series mostly up to 114 µM; activity change, negative = inhibition: at the top concentration
# Text: The major human flap endonuclease FEN1 is an efficient structure-specific enzyme that recognizes and cleaves a 5'-unannealed DNA flap. It belongs to the RAD2 family nucleases, which are involved in DNA metabolism and are highly conserved in prokaryotes and eukaryotes. FEN1 is a key enzyme in DNA replication, repair and maintenance of genomic stability. 5'-flap removal by FEN1 is critical for Okazaki fragment processing during lagging strand DNA synthesis, long-patch base excision repair (LP BER), and regulating or facilitating recombination events. […] Deletion of the yeast FEN1 gene, i.e. rad27, results in an increased frequency of short DNA (3-32 bp) repeats, micro- and mini-satellite formation, trinucleotide repeat expansion, spontaneous recombination events, and a severe growth defect in association with cell cycle arrest in late S/G2 phase. […] Cells from fen1-/- blastocysts show increased apoptotic cell death after ionizing radiation treatment, and chicken cells lacking the fen1 gene are hypersensitive to DNA alkylating agents, e.g. methylmethane sulfonate (MMS) and N-methyl-N'-nitro-N-nitrosoguanidine (MNNG), as well as hydrogen peroxide.
# NIH Chemical Genomics Center [NCGC]
# NIH Molecular Libraries Probe Centers Network [MLPCN]
# Assay Submitter (PI): David Wilson, National Institute of Aging
# Three uL of reagents (buffer in column 3 and 4 as negative control and 10 nM FEN1 in columns 1, 2, and 5-48) were dispensed into 1,536-well black solid-bottomed plate. Compounds (23 nL) were transferred via Kalypsys pin tool equipped with 1536-pin array (10 nL slotted pins, V&P Scientific, San Diego, CA). The plates were then incubated for 15 min at room temperature, and 1 uL substrate (50 nM final concentration) were added to start the reaction read twice at 0 min read and 15 min on ViewLux reader. Throughout the screen, reagent bottle and all liquid lines were chilled and made light-tight to minimize reagent degradation. All screening operations were performed on a fully integrated robotic system (Kalypsys, San Diego, CA) containing one RX-130 and two RX-90 anthropomorphic robotic arms (Staubli, Duncan, SC). Library plates were screened starting from the lowest and proceeding to the highest concentration, and a "double-dipping" step of the highest concentration was required to access higher concentrations of compounds. Vehicle-only plates, with DMSO being pin-transferred to the entire column 5-48 compound area, were inserted uniformly at the beginning and the end of each library in order to monitor for and record any shifts in the background, which can be affected by reagent dispensers or loss in enzyme activity overtime. Screening data was corrected, normalized, and concentration-effect relationships were derived by using publicly-available curve fitting algorithms developed in-house (http://ncgc.nih.gov/pub/openhts). A four parameter Hill equation was fitted to the concentration-response data by minimizing the residual error between the modeled and observed responses.
# % is scaled to controls: 0 for no effect and ±100 for the full control effect; potency is read from the fitted curve at half-maximal effect.
Compound,"activity change, negative = inhibition",Potency
COc1cc([C@@H]2c3cc4c(cc3[C@H](OC(C)=O)[C@H]3COC(=O)[C@H]23)OCO4)cc(OC)c1OC,0.697%,
COc1ccc2c(c1)NP(=S)(c1ccccc1)N2 (stereo not given),-3.42%,
N#Cc1c(Cl)c(Cl)c(Cl)c(C#N)c1Cl,-1.6%,
CCOC(=O)CC(SP1(=S)OCC2(CCCCO2)C(C2CCCCO2)O1)C(=O)OCC (stereo not given),-27.9%,
O=C(O)c1cc[c]([Sb](=[O])([OH])[OH])cc1[N+](=O)[O-],,1.41 µM (active)
COc1ccc(CN2C(=O)NC(=O)/C(=C\c3ccc(OC)c(OC)c3OC)C2=O)cc1,-6.59%,
C[C@]12CCC3C(CC[C@H]4[C@H](O)[C@H](O)CC[C@]34C)C1CCC2=O (stereo not given in full),-5.27%,
CC12CCC(O)CC1CCC1C2CCC2(C)C(C(=O)CC(O)C(F)(F)F)CCC12 (stereo not given),-6.23%,
Cc1cc(C)c2c(c1)NP(=S)(c1ccccc1)N2 (stereo not given),4.1%,
CC1C(=O)OC2CCN3CC=C(COC(=O)C(C)(O)C1(C)O)C23 (stereo not given),18.1%,
O=P1(Oc2ccccc2)CC(O)C(O)C(COCc2ccccc2)O1 (stereo not given),-2.48%,
c1ccc2c(c1)[I+]c1ccccc1-2,,50.1 µM (active)
CC(=O)OC1C2(CC3N4C(=O)C5(CO)SSC4(CC31O)C(=O)N5C)OC(C)C(C)(C)C2=O (stereo not given),0.834%,
O=C(c1ccccc1[N+](=O)[O-])N1CCC2(CC1)OCCO2,-1.26%,
COC1C(O)C(C)OC(OC2CCC3(C=O)C(CCC4C3CCC3(C)C(C5=CC(=O)OC5)CCC43O)C2)C1O (stereo not given),0.394%,
COc1cccc(N2C(=O)NC(=O)/C(=C\c3ccc([N+](=O)[O-])s3)C2=O)c1,,39.8 µM (active)
CCC(C)(O)C(=O)OC1C(=O)OC2CC3C(C)=CC(=O)C(O)C3(C)C3C4(O)OCC23C1C(C)C4O (stereo not given),2.84%,
O=C(O)/C=C/c1ccc2c(c1)OCO2,39.2%,
CO[C@H]1[C@@H](O)[C@@H](C)O[C@H](O[C@H]2[C@H](Oc3cccc4c(O)c5c(=O)oc6ccc(C)c7c(=O)oc(c34)c5c67)O[C@H](C)[C@H](O)[C@@H]2O)[C@@H]1O,,10 µM (active)
CCC(=O)OC(Cc1ccccc1)(c1ccccc1)C(C)CN(C)C (stereo not given),-8.26%,
